From PubChem BioAssay (EPA / NIEHS) come the findings set out here.

Results filed as inconclusive are left out. Active and inactive are the calls of the source. Rule for the calls: active = hit-call score of the fitted dose curve at least 0.9, where 1 is the maximum; inconclusive = response in the unintended direction; inactive = score below 0.9.

Androgen receptor (Homo sapiens), sequence (P10275 whole entry, looked up, the tested form may be a part): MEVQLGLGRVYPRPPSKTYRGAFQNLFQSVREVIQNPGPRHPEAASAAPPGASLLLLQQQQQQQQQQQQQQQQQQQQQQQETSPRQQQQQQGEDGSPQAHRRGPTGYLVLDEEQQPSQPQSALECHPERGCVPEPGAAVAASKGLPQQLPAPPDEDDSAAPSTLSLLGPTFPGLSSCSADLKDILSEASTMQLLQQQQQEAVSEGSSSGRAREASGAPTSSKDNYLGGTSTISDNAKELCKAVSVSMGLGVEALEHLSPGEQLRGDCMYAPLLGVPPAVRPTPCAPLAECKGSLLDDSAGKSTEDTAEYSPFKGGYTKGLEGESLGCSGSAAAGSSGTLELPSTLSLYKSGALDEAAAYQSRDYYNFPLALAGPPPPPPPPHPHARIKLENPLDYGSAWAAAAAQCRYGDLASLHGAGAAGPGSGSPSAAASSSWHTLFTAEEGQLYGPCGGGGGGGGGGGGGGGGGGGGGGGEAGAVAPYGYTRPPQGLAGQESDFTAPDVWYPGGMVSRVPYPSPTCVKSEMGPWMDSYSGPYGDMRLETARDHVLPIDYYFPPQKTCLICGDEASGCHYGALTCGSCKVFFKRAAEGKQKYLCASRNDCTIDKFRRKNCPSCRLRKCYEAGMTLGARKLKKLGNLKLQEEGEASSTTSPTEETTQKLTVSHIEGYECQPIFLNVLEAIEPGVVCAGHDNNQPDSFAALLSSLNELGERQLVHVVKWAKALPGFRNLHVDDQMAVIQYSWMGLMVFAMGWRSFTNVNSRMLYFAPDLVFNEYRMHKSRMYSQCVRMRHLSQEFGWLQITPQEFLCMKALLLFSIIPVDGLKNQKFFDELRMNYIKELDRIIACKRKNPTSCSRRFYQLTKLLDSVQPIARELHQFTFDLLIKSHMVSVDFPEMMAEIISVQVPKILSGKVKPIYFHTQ

The test addresses Androgen receptor (Homo sapiens) (UniProt P10275). In words: ATG_AR_TRANS: Attagene TRANS-FACTORIAL HepG2 Assay for human Androgen Receptor (AR) (AID 2282973). The note with it: HepG2 Attagene TRANS-FACTORIAL AR reporter transcription. In short, it runs like this:
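HepG2 cells transiently transfected with multiplexed GAL4-UAS reporter units and chimeric NR-Gal4 fusion; 24 h compound exposure. Reporter mRNA measured by RT-PCR, 6-FAM labelling, HpaI digestion and capillary electrophoresis; gain-of-signal fitted relative to DMSO baseline.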
As to `CC1(C)COCN1`, the molecule was classed as inactive.
`Nc1cc(Cl)c(-c2cc(Cl)c(N)cc2Cl)cc1Cl`: the result was inactive.
Turning to `CCCc1ccc(OC)cc1`, the outcome was inactive.
`COCC(C)N` (centres undefined): the outcome was inactive.
For the molecule `CCCCCc1ccc(O)cc1`, the molecule was classed as inactive.
`CCCCCCCCCc1ccc(OCCO)cc1`: the outcome was inactive.
Take `CC(C)(C)c1cc(CCC(=O)NCCCCCCNC(=O)CCc2cc(C(C)(C)C)c(O)c(C(C)(C)C)c2)cc(C(C)(C)C)c1O`: the result was inactive.
With `O=[N+]([O-])c1ccccc1C(F)(F)F`, the molecule was classed as inactive.
With `CC(C)(C)c1cc(O)c(C(C)(C)C)cc1O`, the outcome was inactive.
The result for `C=C1CC[C@H]2O[C@]2(C)CC[C@@H]2[C@@H]1CC2(C)C` reads “inactive”; that for `CCc1cccc(C)c1N`, “inactive”.
Take `O=C1CCCCCCCCCCCC(=O)OCCO1`: the outcome was inactive.
The result for `CCCCCCCCCCCCCC(=O)OCC(O)CO` (centres undefined) reads “inactive”; that for `C[C@H]1O[C@@H](O[C@H]2[C@@H](O)C[C@H](O[C@H]3[C@@H](O)C[C@H](O[C@H]4CC[C@@]5(C)[C@H](CC[C@@H]6[C@@H]5C[C@@H](O)[C@]5(C)[C@@H](C7=CC(=O)OC7)CC[C@]65O)C4)O[C@@H]3C)O[C@@H]2C)C[C@H](O)[C@@H]1O`, “inactive”; that for `Oc1ccc(Cl)cc1Cc1cc(Cl)ccc1O`, “inactive”.
With `CCOc1nc(F)cc2nc(S(=O)(=O)Nc3c(Cl)cccc3C(=O)OC)nn12`, the call was inactive.
Turning to `COCCOCCOC`, the result was inactive.
For the molecule `CCCCCCOc1ccc(O)cc1`, the call was inactive.
Turning to `Cc1ccc(C)c(O)c1C`, the outcome was inactive.
Then `FC(F)(F)C(F)(F)C(F)(F)Br`, with “inactive”.
Turning to `CCN=c1cc2oc3cc(NCC)c(C)cc3c(-c3ccccc3C(=O)OCC)c-2cc1C`, the molecule was called inactive.
As to `Cc1cc(C)c(S(=O)(=O)O)cc1N=Nc1cc(S(=O)(=O)O)c2ccccc2c1O`, the call was inactive.
In the case of `CC(C)CCCC(C)CCO` (centres undefined), the outcome was inactive.
As to `O=C(c1ccccc1)c1ccccc1`, the molecule was called inactive.
As to `O=C(C=C(O)C(F)(F)F)C(F)(F)F`, the result was inactive.
Take `CC(=O)CC(C)(C)O`: the result was inactive.
As for `Nc1cc([N+](=O)[O-])ccc1Cl`, the outcome was inactive.
Take `CC(C)CC(=O)CC(C)CC(C)C` (centres undefined): the outcome was inactive.
`Cc1ccc2ccc3ccc(C)cc3c2c1`: the call was inactive.
In the case of `CCC(C)(C)c1cc(O)c(C(C)(C)CC)cc1O`, the molecule was called inactive.
In the case of `FC(F)(F)C1(F)C(F)(F)C(F)(F)C(F)(F)C(F)(C(F)(F)F)C1(F)F` (centres undefined), the result was inactive.
Regarding `COc1cc(CCC(C)=O)ccc1O`, the molecule was classed as inactive.
`CCCOC(=O)c1ccc(C(=O)OCCC)nc1`: the result was inactive.
For `CCN(CC)c1ccc(C(=C2C=CC(=[N+](CC)CC)C=C2)c2ccc(S(=O)(=O)O)cc2S(=O)(=O)[O-])cc1`, the outcome was inactive.
Then `O=C1CCCCC1`, with “inactive”; and `CCC(C)NC(N)=O` (centres undefined), with “inactive”; and `CC(=O)N(C)C`, with “inactive”.
The result for `CCCCCCCOC(=O)c1ccccc1C(=O)OCCCCCCC` reads “inactive”.
With `COc1ccc2c(c1)c(CC(=O)O)c(C)n2C(=O)c1ccc(Cl)cc1`, the outcome was inactive.
